HP1b binding inh = blocks HP1-beta chromodomain binding to methylated histone tails; AID 540317; P83916; AlphaScreen HP1-beta / biotin-H3K9me3 peptide binding; Potency, µM (highest dose often 114 µM), most hits filed as inhibitors; actives 0.56% (n = 390,000); note: nearly all actives have a fitted effect of over 70% in size
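Compound inhibition of the preformed complex between 50 nM HP1-beta and 50 nM biotinylated H3K9me3 peptide was read by AlphaScreen. Buffer was PBS pH 7.4 with 0.01% Tween-20. Incubations ran 30 min at room temperature, with 10 ug/mL donor/acceptor beads.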
G9a inh = blocks human histone lysine methyltransferase G9a; Q96KQ7; G9a H3K9 monomethylation, AlphaScreen, 2 h; Potency, µM (top dose mostly 102 µM), usual class: inhibitors; actives 8.8% (n = 350,000); AID 504332; note: nearly all actives have a fitted effect of over 75% in size
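G9a (20 nM) preincubated 15 min RT with compounds, then 500 nM biotinylated H3K9 peptide and 20 uM SAM added; 2 h RT reaction. Monomethyl-H3K9 product detected by AlphaScreen with anti-H3K9me1 antibody, streptavidin donor and anti-rabbit IgG acceptor beads.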
JMJD2A Tudor inh = JMJD2A Tudor domain (human) inhibition. O75164. AlphaScreen JMJD2A-Tudor / H3K4me3 peptide binding. actives 4.4% (n = 390,000). Potency, µM (top dose mostly 114 µM), actives largely listed as inhibitors. AID 504339; note: nearly all actives have a fitted effect of over 50% in size
Sfp inh = blocks B. subtilis Sfp PPTase activity; Q9F4F7; Biochemical Sfp PPTase activity, qHTS; actives 3.5% (n = 310,000); Potency, µM, most hits filed as inhibitors;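 note: the enzyme is Sfp with the accession as filed and its product quenches rhodamine fluorescence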
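Fluorescence-quenching assay: 15 nM Sfp-PPTase preincubated 15 min at room temperature with compound, then 5 uM rhodamine-CoA and 12.5 uM BHQ-2-labelled YbbR peptide added. Fluorescence (ex 525/em 598 nm) read at start and after 30 min; difference gives rate.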
BAZ2B inh = inhibitors of human BAZ2B bromodomain. Q9UIF8. AlphaScreen BAZ2B-H3K14Ac peptide displacement. actives 4.4% (n = 360,000). AID 504333. Potency, µM (doses to about 114 µM), hits mostly inhibitors; note: nearly all actives have a fitted effect of over 60% in size
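BAZ2B 50 nM plus b-H3(5-23)K14Ac 50 nM, PBS pH 7.4/0.01% Tween-20, 30 min RT; compound added (max 110 uM), 30 min RT; streptavidin donor/Ni-chelate acceptor beads 10 ug/mL final, 20 min dark; AlphaScreen read.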
Numbers stand for hits; n = inactive; u = inconclusive; x = no result given; ! = repeats disagree; [ ] = another dose, or the depositor's remark. Only some compounds are listed: those with a hit (about 12% of all), similar ones and a draw of the others. Calls come from the whole dose curve; as a rule, active = well fitted curve in the direction sought with a large enough effect; inconclusive = small, poorly fitted or top-dose-only effect, or another doubt; inactive = no such curve, though single readings can be large; an effect the other way counts as inactive or inconclusive.

SMILES	HP1b binding inh	G9a inh	JMJD2A Tudor inh	Sfp inh	BAZ2B inh
CN(C)S(=O)(=O)c1cccc(COC(=O)c2cc([N+](=O)[O-])ccc2N2CCOCC2)c1	n	56.2µM	n	x	n
CN(C)c1ccc(N/C=C/C(=O)c2ccc(F)cc2)cc1	n	2.5µM	u	u	u
CC1CCC(NC(=O)c2cc(S(=O)(=O)N(C)C)ccc2N2CCCC2)CC1 (stereo unspecified)	n	n	n	x	n
Cc1nn(-c2ccccc2)c(NC(=O)NS(=O)(=O)c2ccc(Cl)cc2)c1C#N	x	x	x	n	x
CCOc1ccccc1-c1nnc2n1N=C(c1cccc(OC)c1)CS2	x	x	n	n	x
Cc1ccc(N2CCN(C(=O)c3cccn4c(=O)c5ccc(Cl)cc5nc34)CC2C)cc1 (stereo unspecified)	n	n	n	x	n
O=C(Nc1ccc(N2CCN(C(=O)c3cccs3)CC2)c(Cl)c1)c1ccco1	n	n	n	n	n
Cc1ccc(S(=O)(=O)c2nc(-c3cccs3)oc2N2CCC(C)CC2)cc1	n	u	u	x	u
COc1ccc(-c2noc(-c3ccc(NCc4ccc(C)cc4)c([N+](=O)[O-])c3)n2)cc1OC	n	n	n	x	n
CN(Cc1ccco1)c1ncnc2ccc(-c3ccccc3C(F)(F)F)cc12	x	n[0.501 µM]	x	u	x
CSc1ccc(NC(=O)c2cccnc2)cc1C#N	n	50.1µM	n	n	n
Cc1ccc(NCCC(=O)c2cccc([N+](=O)[O-])c2)c(C)c1	u	u	31.6µM	n	28.2µM
COc1ccc(OC(C)C(=O)Nc2cccc(OC)c2)cc1 (stereo unspecified)	n	n[12.7 µM]	n	n	n
CC(C)c1nnc(N2C(=O)C(O)=C(C(=O)c3cccs3)C2c2ccccc2)s1 (stereo unspecified)	n	25.1µM	n	u	79.4µM
COC(=O)[C@@]1(Cc2ccccc2)[C@H]2c3cc(C(=O)N(C)C)n(Cc4cc(C)n(C)n4)c3C[C@H]2CN1C(=O)c1ccccc1	x	x	x	n	x
Cn1c(SCc2n[nH]c(=S)o2)nnc1-c1ccccc1	n	u	u	n	n
O=C(Cc1ccccc1)NN1C(=O)/C(=C/c2ccc(C(=O)O)cc2)SC1=S	n	x	n[11.4 µM]	n	n
O=C(CN1C(=O)/C(=C2\SC(=S)N(CCS(=O)(=O)O)C2=O)c2ccccc21)Nc1cccc(Br)c1	50.1µM	8.91µM	50.1µM	56.2µM	8.91µM
COC(=O)c1cccc(CN2C(=O)SC(Nc3ccccc3)C2=O)c1 (stereo unspecified)	n	79µM	n	n	n
CCOc1ccc(C(O)(c2ccccc2)C(CN2CCCC2)c2ccccc2)cc1 (stereo unspecified)	n	n	14µM	n	n
Cc1cc(=O)[nH]c2nnc(SCc3ccc(F)cc3)n12	n	n	n	x	n
S=C(NCc1ccco1)N1CCN(C/C=C/c2ccccc2)CC1	n	x	u	79µM	u
N#Cc1nc(Cc2cccc3ccccc23)oc1NCCCN1CCOCC1	n	50µM	n	n	u
CCc1noc(C)c1C(=O)Nc1nc(-c2ccc(OC)c(OC)c2)cs1	n	u	n	x	n
COc1cc(CC(=O)OCC(=O)Nc2ccc(N3CCOCC3)cc2)cc(OC)c1OC	n	u	n	n	n
SMILES	HP1b binding inh	G9a inh	JMJD2A Tudor inh	Sfp inh	BAZ2B inh
Cc1ccsc1/C=C1\SC(=S)N(CC2CCCO2)C1=O (stereo unspecified)	45µM	5µM	10µM	n	10µM
CC(=O)c1ccc(NC(=O)c2cccc(N3C(=O)c4ccccc4C3=O)c2)cc1	n	79µM	n	n	n
CCN1/C(=C/c2cccc[n+]2C)Sc2ccc(OC)cc21	n	50µM	18µM	n	n
CCN(C(=O)CSc1nnc(-c2ccccc2F)n1N)c1c(N)n(Cc2ccccc2)c(=O)[nH]c1=O	n	x	n	x	x
COc1ccc(-n2c(C)cc(/C=C3\SC(=S)NC3=O)c2C)cc1	n	x	n	n	n
CCOc1ccc(S(=O)(=O)Nc2ccc3c(c2)c(C(C)=O)c(C)n3S(=O)(=O)c2ccc(OCC)cc2)cc1	n	u	n	x	n
CN(C)CCCNc1nc(-c2ccccc2)nc2ccccc12	n	79µM	n	n	n
Cc1ccc2sc(NNC(=O)C3COc4ccccc4O3)nc2c1C (stereo unspecified)	n	32µM	u	u	u
CCn1c(SC)nc2c(c1=O)SC(C)C2 (stereo unspecified)	n	n[12.7 µM]	n	n	n
CCC(C)NC(=O)C1c2ccccc2C(=O)N(c2ccc(OC)cc2)C1c1ccc(OC)cc1 (stereo unspecified)	n	n	20µM	n	n
O=C(COC(=O)/C=C/c1ccco1)NC1CCCCC1	n	n[12.7 µM]	u	x	n
CCOC(=O)N1CCc2c(sc3c2c(=O)n(CCc2ccccc2)c(=O)n3Cc2c(F)cccc2Cl)C1	n	n	n	x	n
COc1ccc(C(=O)OCC(=O)c2ccc(CNC(C)=O)s2)cc1	n	10µM	n	x	n
O=C(Oc1cccc2cccnc12)c1ccc(N2C(=O)C3C4CCC(C4)C3C2=O)cc1 (stereo unspecified)	n	n	u	u	50.1µM
CC1(C)Cc2nc3sc(C(=O)NCCCO)c(N)c3cc2CS1	n	25µM	n	40µM	u
CN1/C(=C/c2cc[n+](C)c3ccccc23)C=Cc2ccccc21	u	35µM	28µM	n	28µM
CC(C)CCC(CCNCc1ccccn1)c1ccc(Cl)cc1 (stereo unspecified)	u	n	79µM	u	u
COc1cc(F)c(S(=O)(=O)N2CCN(S(=O)(=O)c3cccs3)CC2)c(F)c1	x	x	n	x	x
CS(=O)(=O)Nc1nnc(SCC(=O)N(c2ccccc2)c2ccccc2)s1	n	50µM	n	n	n
COc1cc(CCC(=O)Nc2c(C(=O)N3CCN(c4ccccc4OC)CC3)oc3ccccc23)on1	n	x	u	n	u
O=C(c1ccco1)N1CCCC(Nc2ccc3c(c2)OCCO3)C1 (stereo unspecified)	n	x	n	n	u
CCOCCCn1c(SCC(=O)NCc2ccccc2)nc2c(sc3ccccc32)c1=O	n	n	n	x	n
O=C(Nn1c(O)c(C=C2N=c3ccccc3=N2)sc1=S)c1ccc(Cl)cc1	n	n	n	u	n
Cc1ccccc1NC(=O)c1cc2c(=O)n3cccc(C)c3nc2s1	n	n	n	n	n
CCOC(=O)N1CCc2c(sc(NCc3cc(OC)c(OC)cc3OC)c2C(=O)Nc2ccc(OCC)cc2)C1	u	3.16µM	11.2µM	x	u
CC(=O)Nc1ccc(Sc2ccccc2C(=O)Nc2ccc(F)cc2)cn1	u	u	u	n	n

Screens as filed in PubChem BioAssay.
